Reference: PubChem BioAssay AID1259422 (The Scripps Research Institute Molecular Screening Center, 2018)
Screen size: about 640,000 compounds; about 9,300 (1.5%) were called active. For the sample, actives were picked, then their nearest neighbours and some compounds at random. A number with no mark means an inactive call. No stated cut-off is given here; in the data, active means inhibition above about 32%; inactive means the rest.

test: TEAD-YAP interaction inhibition, primary screen, TEAD-YAP interaction inhibitor project, luminescence, HEK-TIYL cells (AID 1259422); conditions: TEAD-Gal4/YAP UAS-luciferase luminescence, at 9.12 µM, hits give high values;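 further: 0% = median of test compound wells and 100% = reference inhibitor wells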

Row | Structure (SMILES) | inhibition
1 | NC(=S)N/N=C/c1c(Sc2ccccn2)nc2ccccn2c1=O | -6.3%
2 | CCOc1ccccc1-c1noc(-c2cccs2)n1 | -16.8%
3 | COc1ccc(-c2cnnc(N(C)Cc3cnn(C)c3)n2)cc1 | 36.4% (active)
4 | Cc1cnc(Nc2ccncc2)nc1Nc1ccc(Oc2ccccc2)cc1 | 45.7% (active)
5 | CN(Cc1ccccc1)CC(O)COc1ccc(CNCCN2CCCCC2)cc1 (stereo not drawn) | 3.88%
6 | Cc1ccc(CC(=O)Nc2ccc(Cl)c([N+](=O)[O-])c2)cc1 | -2.28%
7 | O=C1CCCC2=C1C(c1ccc(Cl)cc1)Nc1ccc(C(=O)c3ccccc3)cc1N2 (stereo not drawn) | 13.4%
8 | Cc1nc2ccccc2n1CC(O)COc1ccc(N)cc1 (stereo not drawn) | 10.8%
9 | Nc1nc2c(s1)CCc1c-2no[n+]1[O-] | 12.3%
10 | N#C/C(=C\c1ccc(N2CCOCC2)cc1)c1ccccn1 | 90.2% (active)
11 | COc1ccccc1Nc1cc(C)nc2ccc(Cl)cc12 | 4.34%
12 | NC(=O)C1(N2CCCCC2)CCN(C(=O)Nc2ccc(Cl)cc2)CC1 | 3.68%
13 | COc1ccc(C(=O)N2CCC[C@@H]2[C@@H](O)c2cccs2)cc1Cn1cccn1 | -11.1%
14 | NC(=O)c1ccc(C(=O)N2CCC3(CC2)NC(=O)c2ccccc2O3)c(F)c1 | 9.77%
15 | Cc1c(-n2c(-c3ccco3)nc3ccccc3c2=O)c(=O)n(-c2ccccc2)n1C | -10.7%
16 | Cc1nnc(NC(=O)CSc2nc3ccccc3cc2C#N)s1 | -10.2%
17 | CC(=O)N(Cc1cccnc1)Cc1cc2cc(C)c(C)cc2nc1Cl | 6.62%
18 | COc1cc(OC)cc(C(=O)N/N=C(\C)CC(=O)Nc2ccccc2-c2ccccc2)c1 | 51.5% (active)
19 | Cc1cc(C(=O)NC(C)c2ccccc2)c2ccccc2n1 (stereo not drawn) | 5.1%
20 | CNC(=O)c1ccccc1Nc1cc(NC(=O)C(F)(F)c2ccccc2)ncc1C(F)(F)F | 41.9% (active)

Row | Structure (SMILES) | inhibition
21 | CC(Oc1ccccc1)c1nc(-c2ccccn2)no1 (stereo not drawn) | -32.3%
22 | Cc1ccc(C(NC(=O)Cc2ccccc2)c2ccc3cccnc3c2O)cc1 (stereo not drawn) | 82.5% (active)
23 | COc1ccc(C2C(C#N)=C(N)Oc3cc(C)n(Cc4ccco4)c(=O)c32)c(OC)c1 (stereo not drawn) | 6.86%
24 | OC1(c2cccnc2)CCN(Cc2nc(N3CCOCC3)c3cc(Cl)ccc3n2)CC1 | -1.26%
25 | COc1cc(Nc2cc(C(=O)NCc3nc4ccccc4[nH]3)ccn2)cc(OC)c1OC | 2.93%
26 | N#Cc1ccsc1NC(=O)COC(=O)CC12CC3CC(CC(C3)C1)C2 | -33.5%
27 | Cc1cc(C(=O)N/N=C/c2ccc(Br)c([N+](=O)[O-])c2)n[nH]1 | 6.76%
28 | COCCNC(=O)/C=C/c1ccc(Br)cc1 | -24.8%
29 | CN(C)c1cc(C(=O)N2CCN(C(=O)C(C)(C)C)CC2)nc(N(C)C)n1 | 0.22%
30 | COc1ccc(NC(=O)c2sc3nc(-c4cccc([N+](=O)[O-])c4)cn3c2C)cc1 | 4.9%
31 | Nc1nonc1-c1nc2ccccc2n1CC(=O)Nc1cccc(F)c1 | 40.7% (active)
32 | CC(C)(C)C(=O)Nc1ccc(-c2csc(N)n2)cc1 | -22.9%
33 | CCOC(=O)N1CCN(C(=O)CN2N=C(c3ccc(OC)cc3)CCC2=O)CC1 | -0.51%
34 | COc1ccccc1NC(=O)CSc1n[nH]c(C)n1 | 5.98%
35 | COc1ccc(CCNC(=O)CCn2c(SCc3cccc(Cl)c3)nc3ccccc3c2=O)cc1OC | -6.64%
36 | CCOc1ccccc1OCC(=O)Nc1ccc(C(=O)O)cc1 | 4.66%
37 | Cn1ncc2c(NCc3cccnc3)ncnc21 | 3.93%
38 | C=CCOC(=O)N1CCC(C(=O)NC(c2ccc(F)cc2)c2ccccn2)CC1 (stereo not drawn) | 6.83%
39 | COc1ccccc1N1CCN(Cc2cc(=O)c(OCc3ccc(Cl)cc3)co2)CC1 | 6.69%
40 | CN1CCN(c2ccc(-c3nc4ccc(C(=O)NCc5ccccc5)cc4s3)cc2)CC1 | 3.92%

Row | Structure (SMILES) | inhibition
41 | COCCNC(=O)c1oc2ccc3c(c2c1C)C(=O)CC1(CCCC1)O3 | -23.1%
42 | Cc1ccc(/C=C2/SC(=O)N(CCC(=O)O)C2=O)cc1 | 19.7%
43 | CCC(Sc1nc(Nc2ccc(F)c(F)c2)c2ccccc2n1)C(=O)Nc1ccc2c(c1)OCO2 (stereo not drawn) | 6.11%
44 | O=C(CCl)Nc1c(C(=O)C2CC2)oc2ccccc12 | -1.47%
45 | CCC(C)N1C(=O)C2C(C(=O)Nc3ccc(F)c(Cl)c3)C3C=CC2(O3)C1C(=O)NC1CCCC(C)C1C (stereo not drawn) | -20.7%
46 | COc1ccc(CNC(=O)CCc2c(C)nc3cc(-c4ccccc4)nn3c2C)cc1 | 2.84%
47 | O=C(NC1CCCCC1)c1ccc(Cn2c(=S)[nH]c3cc4c(cc3c2=O)OCO4)cc1 | -6.89%
48 | CC1CN(CC(=O)NCc2cc(-c3ccccc3)on2)Cc2ccccc2O1 (stereo not drawn) | -5.63%
49 | CC(C)N(CCNC(=O)c1ccnc(Nc2ccc(C(F)(F)F)cc2)c1)C(C)C | -16%
50 | CCOc1cc(C2Nc3ccccc3C(=O)N2c2ccc(OC)cc2)ccc1O (stereo not drawn) | -26.9%
51 | O=C(NNc1ncc([N+](=O)[O-])cc1[N+](=O)[O-])c1ccncc1 | 6.87%
52 | Cc1cccc(Oc2ccc(NC(=O)c3cc(-c4ccccc4)nc4ccc(C)cc34)cc2)c1 | -0.69%
53 | COC(=O)CCNc1ccc2c(c1)OCCO2 | 33.2% (active)
54 | CCOc1ccc(/C=N/Nc2ncnc3nc[nH]c23)cc1 | 81.1% (active)
55 | CC1=NN(c2ccccc2)C(=O)C1N=Nc1c(C)n[nH]c1C (stereo not drawn) | 38.6% (active)
56 | C=CCN(CC=C)C(=O)CSc1nnc2c3ccccc3n(C)c2n1 | -18.1%
57 | CCCCSc1nnc(NC(=O)C2CC2)s1 | -17.5%
58 | C/C=C/c1ccc(Oc2ccc([N+](=O)[O-])c3cnccc23)c(OC)c1 | -0.05%
